Results: PubChem BioAssay (NCI)
About 79,000 compounds went through this panel and 15% of them were active in at least one assay; those are over-represented in the sample as a whole. Values without a mark were called inactive. Calls of active or inactive are those of the source. Cut-off read from the data, not from the text of the source: active = growth inhibition above about 70%; inactive = the rest.

Assays:
[1] = NCI Yeast Anticancer Drug Screen. Data for the rad50 strain (AID 155);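 note: 0% = growth of vehicle-only cultures of the same strain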; conditions: S. cerevisiae rad50 strain growth inhibition, hits give high values
Outline: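 Inhibition values express reduced yeast growth in compound-treated cultures relative to vehicle-treated controls.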

[2] = NCI Yeast Anticancer Drug Screen. Data for the mec2-1 strain (AID 157); conditions: S. cerevisiae mec2-1 strain, hits give high values
Outline: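 Mutant yeast (mec2-1) grown with compound; growth inhibition relative to vehicle control reported.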

[3] = NCI Yeast Anticancer Drug Screen. Data for the sgs1 mgt1 strain (AID 161);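 note: 0% = growth of cultures given vehicle only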; conditions: S. cerevisiae sgs1 mgt1 strain, hits give high values
Outline: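 Yeast cells carrying a defined DNA-repair defect were exposed to test compounds. Growth inhibition was measured relative to vehicle-treated controls.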

[4] = NCI Yeast Anticancer Drug Screen. Data for the cln2 rad14 strain (AID 165);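 note: 0% = growth equal to vehicle treated cultures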; conditions: S. cerevisiae cln2 rad14 strain, hits give high values
Outline: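 Readout is yeast growth inhibition versus vehicle-treated controls, using a strain with cln2 and rad14 alterations exposed to compound.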

[5] = NCI Yeast Anticancer Drug Screen. Data for the bub3 strain (AID 167); conditions: S. cerevisiae bub3 mutant strain, hits give high values
Outline: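 Steps: expose the mutant yeast strain to compound; grow alongside vehicle-treated cultures; measure growth; express inhibition against the vehicle cultures.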

[6] = NCI Yeast Anticancer Drug Screen. Data for the mlh1 rad18 strain (AID 175); conditions: S. cerevisiae mlh1 rad18 strain growth inhibition, hits give high values
Outline: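 Genetically defined yeast (DNA repair-deficient) exposed to compounds; growth inhibition determined relative to vehicle.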

[7] = at 5.0 µM (retest, dose inferred, filed as 0.5)
[8] = at 50.0 µM (retest, dose inferred, filed as 5.0)

SMILES	growth inhibition [1, 7]	growth inhibition [1, 8]	growth inhibition ([1]; at 50.0 µM)	growth inhibition [2, 7]	growth inhibition [2, 8]	growth inhibition ([2]; at 50.0 µM)	growth inhibition [3, 7]	growth inhibition [3, 8]	growth inhibition ([3]; at 50.0 µM)	growth inhibition [4, 7]	growth inhibition [4, 8]	growth inhibition ([4]; at 50.0 µM)	growth inhibition [5, 7]	growth inhibition [5, 8]	growth inhibition ([5]; at 50.0 µM)	growth inhibition [6, 7]	growth inhibition [6, 8]	growth inhibition ([6]; at 50.0 µM)
O=[N+]([O-])c1cc(CNCCO)c(O)c2ncccc12	99% (active)	99% (active)	98.7% (active)	100% (active)	99% (active)	99.3% (active)	99% (active)	99% (active)	99.2% (active)	95% (active)	98% (active)	97.9% (active)	99% (active)	99% (active)	99% (active)	99% (active)	99% (active)	98.8% (active)
Cc1[nH]nc(C(=O)N/N=C/c2cccs2)c1N=NN(C)C	73% (active)	96% (active)	97.2% (active)	15%	98% (active)	82.9% (active)	19%	73% (active)	97% (active)	-3%	96% (active)	99.3% (active)	-1%	95% (active)	87.6% (active)	80% (active)	98% (active)	99% (active)
CCCCCC(=O)NNc1ccccc1	18%	89% (active)	85.3% (active)	1%	76% (active)	42.6%	5%	48%	80% (active)	0%	51%	78% (active)	9%	95% (active)	83.1% (active)	22%	93% (active)	90.8% (active)
COc1cccc(C2CC(C)(O)Oc3cc4c(cc32)OCO4)c1 (configuration not stated)	4%	36%	33.8%	5%	16%	50.7%	-12%	9%	29.4%	8%	44%	54.6%	2%	57%	46.4%	-14%	38%	53%
COc1ccc2c(C#N)cc3c(c[n+](C)c4ccccc34)c2c1	25%	78% (active)	92% (active)	13%	58%	86.4% (active)	19%	71% (active)	87.8% (active)	15%	48%	80.7% (active)	-2%	65%	78% (active)	21%	83% (active)	92% (active)
O=C(Nc1cc(Cl)ccc1Oc1cc(Cl)c(Cl)cc1S(=O)(=O)O)Nc1cc(Cl)ccc1Oc1cc(Cl)c(Cl)cc1S(=O)(=O)O	-10%	81% (active)	85% (active)	-3%	73% (active)	87.4% (active)	-13%	79% (active)	84.1% (active)	23%	56%	76% (active)	14%	78% (active)	86% (active)	-4%	91% (active)	85.3% (active)
COc1ccc2cc(C(=O)CCCC(C)C(=O)O)ccc2c1 (configuration not stated)	0%	-9%	74.6% (active)	-9%	-11%	-7.85%	0%	38%	2.85%	-3%	-22%	-48%	-4%	-9%	3.55%	-12%	-4%	2.95%
O=C(CBr)N1c2ccccc2Sc2ccc3ccccc3c21	93% (active)	99% (active)	90.5% (active)	49%	99% (active)	90.7% (active)	81% (active)	99% (active)	91.7% (active)	62%	99% (active)	90% (active)	74% (active)	99% (active)	91% (active)	88% (active)	98% (active)	88.2% (active)
COC(=O)CCCCCCCCCCC(=O)O	-3%	-4%	2.45%	-1%	-2%	-11.6%	-2%	4%	-9.55%	-9%	-4%	-4.75%	-4%	-9%	38.6%	-2%	2%	-6.6%
CS(=O)(=O)C(c1nc2nnc(NC(=O)Nc3ccc(Cl)cc3)n2[nH]c1=O)c1nc2nnc(NC(=O)Nc3ccc(Cl)cc3)n2[nH]c1=O	-14%	11%	32.2%	-20%	23%	74.5% (active)	1%	-7%	24.6%	-36%	3%	30.6%	-41%	19%	71.3% (active)	-19%	32%	62.5%
CCC=Nc1c(O)cc(-c2ccccc2)n(C)c1=O	36%	71% (active)	73.2% (active)	35%	75% (active)	11.9%	40%	92% (active)	70.8% (active)	35%	45%	16.3%	35%	93% (active)	70% (active)	47%	94% (active)	60.5%
C[N+]1(C)C/C(=C\C=C\c2ccccc2)C(=O)/C(=C/C=C/c2ccccc2)C1	17%	17%	93.2% (active)	9%	9%	92.1% (active)	17%	17%	92.6% (active)	0%	0%	91.5% (active)	-2%	-2%	93.9% (active)	9%	9%	92.5% (active)
CCCn1cnc2c(SCc3ccc(Cl)cc3Cl)nc(N)nc21	12%	14%	97.1% (active)	12%	12%	97.2% (active)	13%	15%	97% (active)	12%	-9%	97.2% (active)	13%	16%	97.5% (active)	11%	12%	95.7% (active)
[Cl][Sn]1([Cl])[CH2]CC[CH2][Sn]([Cl])([Cl])[CH2]CC[CH2][Sn]([Cl])([Cl])[CH2]CC[CH2][Sn]([Cl])([Cl])[CH2]CC[CH2]1	-20%	57%	54.3%	-19%	63%	83.3% (active)	-3%	66%	87.5% (active)	-6%	47%	69.6%	-9%	66%	70.9% (active)	-2%	83% (active)	94% (active)
O=C(NC(=O)C(F)(F)F)Nc1ccc(Cl)cc1	1%	0%	-35.8%	-2%	-8%	-1.15%	1%	1%	9.75%	4%	0%	57.1%	-1%	-2%	18.9%	-1%	-1%	0.8%
S=C(N/N=C/c1ccco1)NC12CC3CC(CC(C3)C1)C2	29%	94% (active)	2.95%	24%	95% (active)	8.05%	76% (active)	96% (active)	10.9%	51%	91% (active)	-0.25%	71% (active)	93% (active)	13.4%	47%	94% (active)	26.2%
Oc1c(Br)cc(Cl)cc1Br	-4%	98% (active)	93.5% (active)	5%	99% (active)	98% (active)	4%	99% (active)	86.5% (active)	-11%	98% (active)	90.5% (active)	-6%	97% (active)	96% (active)	3%	96% (active)	97.5% (active)
CC[N+]1(C)CCC(O)(c2ccc(Cl)c(Cl)c2)C(C(=O)c2ccc(Cl)c(Cl)c2)C1 (configuration not stated)	15%	99% (active)	99.4% (active)	4%	100% (active)	99.6% (active)	11%	99% (active)	99% (active)	6%	99% (active)	99.5% (active)	13%	100% (active)	98.8% (active)	7%	100% (active)	99.6% (active)
CC1=Nc2ccccc2C1C(Cc1ccccc1N)c1c(C)[nH]c2ccccc12 (configuration not stated)	15%	97% (active)	95.6% (active)	16%	95% (active)	95.4% (active)	11%	90% (active)	88.8% (active)	15%	98% (active)	94.5% (active)	7%	95% (active)	89.6% (active)	11%	96% (active)	97% (active)
